Reference: the supplement of paper PMC11732987, “Enantioselective OTUD7B fragment discovery through chemoproteomics screening and high-throughput optimisation” (Communications Chemistry, 2025)

Key:
Assay in all cases: log2 ratio of Biotin-Ahx-Ub-VS probe labelling (fragment/DMSO); higher = less target engagement (more negative = stronger competition), active = hit call of the paper (q ≤ 0.05, log2 ratio ≤ -1)
Conditions in all cases: compound concentration: 200 uM; treatment time: 3 h
[1] = target: T1, USP42 (UniProt Q9H9J4)
T1 sequence (whole entry): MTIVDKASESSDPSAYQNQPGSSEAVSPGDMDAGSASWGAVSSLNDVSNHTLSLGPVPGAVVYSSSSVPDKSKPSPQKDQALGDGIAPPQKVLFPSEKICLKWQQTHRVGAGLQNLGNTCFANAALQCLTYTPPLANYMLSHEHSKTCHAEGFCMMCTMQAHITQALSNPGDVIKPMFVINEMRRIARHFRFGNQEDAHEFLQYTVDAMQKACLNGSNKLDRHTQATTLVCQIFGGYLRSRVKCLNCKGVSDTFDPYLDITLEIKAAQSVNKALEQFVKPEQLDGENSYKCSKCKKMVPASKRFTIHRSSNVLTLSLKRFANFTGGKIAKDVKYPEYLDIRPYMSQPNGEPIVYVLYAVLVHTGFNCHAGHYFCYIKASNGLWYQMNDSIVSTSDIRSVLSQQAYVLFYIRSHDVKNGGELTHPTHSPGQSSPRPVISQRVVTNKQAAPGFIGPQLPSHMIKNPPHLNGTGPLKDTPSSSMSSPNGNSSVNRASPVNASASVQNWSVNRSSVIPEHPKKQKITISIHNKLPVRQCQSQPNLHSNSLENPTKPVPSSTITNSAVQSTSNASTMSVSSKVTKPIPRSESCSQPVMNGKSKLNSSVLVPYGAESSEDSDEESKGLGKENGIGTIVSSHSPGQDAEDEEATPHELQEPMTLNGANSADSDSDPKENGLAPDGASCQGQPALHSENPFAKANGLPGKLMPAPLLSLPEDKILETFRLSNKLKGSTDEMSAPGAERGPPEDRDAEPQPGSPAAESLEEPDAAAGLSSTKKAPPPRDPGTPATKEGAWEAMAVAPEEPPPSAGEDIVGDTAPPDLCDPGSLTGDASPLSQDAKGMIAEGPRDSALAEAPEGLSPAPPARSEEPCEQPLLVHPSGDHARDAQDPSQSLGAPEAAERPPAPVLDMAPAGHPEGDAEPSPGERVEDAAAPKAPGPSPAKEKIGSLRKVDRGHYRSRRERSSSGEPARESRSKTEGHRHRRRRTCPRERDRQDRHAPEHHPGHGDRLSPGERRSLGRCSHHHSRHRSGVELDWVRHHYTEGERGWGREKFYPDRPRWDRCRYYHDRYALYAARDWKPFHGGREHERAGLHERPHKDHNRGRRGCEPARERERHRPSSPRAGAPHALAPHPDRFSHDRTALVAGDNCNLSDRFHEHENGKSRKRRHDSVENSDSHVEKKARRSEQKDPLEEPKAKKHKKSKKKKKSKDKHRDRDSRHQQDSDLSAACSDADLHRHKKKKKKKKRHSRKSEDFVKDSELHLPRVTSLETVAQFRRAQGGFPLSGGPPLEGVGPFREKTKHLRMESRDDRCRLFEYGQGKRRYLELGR
Summary of the method: (§1)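 Labelled DUBs from HEK293T lysate were NeutrAvidin-enriched, digested with LysC and trypsin, and run by diaPASEF LC-MS/MS. Before that, each 495 µg sample in Tris/CHAPS/IGEPAL buffer with protease inhibitors was treated in triplicate with fragment at 200 µM or vehicle for 3 h, then with Biotin-Ahx-Ub-VS at 0.5 µM final for 1 h. Values are average log2 ratios of fragment over vehicle by unpaired t-test, based on global-median-normalised Spectronaut label-free quantities from proteins with ≥2 unique peptides.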

[2] = target: USP46 (UniProt P62068)
Summary of the method: as §1

[3] = target: T2, USP47 (UniProt Q96K76)
T2 sequence (whole entry): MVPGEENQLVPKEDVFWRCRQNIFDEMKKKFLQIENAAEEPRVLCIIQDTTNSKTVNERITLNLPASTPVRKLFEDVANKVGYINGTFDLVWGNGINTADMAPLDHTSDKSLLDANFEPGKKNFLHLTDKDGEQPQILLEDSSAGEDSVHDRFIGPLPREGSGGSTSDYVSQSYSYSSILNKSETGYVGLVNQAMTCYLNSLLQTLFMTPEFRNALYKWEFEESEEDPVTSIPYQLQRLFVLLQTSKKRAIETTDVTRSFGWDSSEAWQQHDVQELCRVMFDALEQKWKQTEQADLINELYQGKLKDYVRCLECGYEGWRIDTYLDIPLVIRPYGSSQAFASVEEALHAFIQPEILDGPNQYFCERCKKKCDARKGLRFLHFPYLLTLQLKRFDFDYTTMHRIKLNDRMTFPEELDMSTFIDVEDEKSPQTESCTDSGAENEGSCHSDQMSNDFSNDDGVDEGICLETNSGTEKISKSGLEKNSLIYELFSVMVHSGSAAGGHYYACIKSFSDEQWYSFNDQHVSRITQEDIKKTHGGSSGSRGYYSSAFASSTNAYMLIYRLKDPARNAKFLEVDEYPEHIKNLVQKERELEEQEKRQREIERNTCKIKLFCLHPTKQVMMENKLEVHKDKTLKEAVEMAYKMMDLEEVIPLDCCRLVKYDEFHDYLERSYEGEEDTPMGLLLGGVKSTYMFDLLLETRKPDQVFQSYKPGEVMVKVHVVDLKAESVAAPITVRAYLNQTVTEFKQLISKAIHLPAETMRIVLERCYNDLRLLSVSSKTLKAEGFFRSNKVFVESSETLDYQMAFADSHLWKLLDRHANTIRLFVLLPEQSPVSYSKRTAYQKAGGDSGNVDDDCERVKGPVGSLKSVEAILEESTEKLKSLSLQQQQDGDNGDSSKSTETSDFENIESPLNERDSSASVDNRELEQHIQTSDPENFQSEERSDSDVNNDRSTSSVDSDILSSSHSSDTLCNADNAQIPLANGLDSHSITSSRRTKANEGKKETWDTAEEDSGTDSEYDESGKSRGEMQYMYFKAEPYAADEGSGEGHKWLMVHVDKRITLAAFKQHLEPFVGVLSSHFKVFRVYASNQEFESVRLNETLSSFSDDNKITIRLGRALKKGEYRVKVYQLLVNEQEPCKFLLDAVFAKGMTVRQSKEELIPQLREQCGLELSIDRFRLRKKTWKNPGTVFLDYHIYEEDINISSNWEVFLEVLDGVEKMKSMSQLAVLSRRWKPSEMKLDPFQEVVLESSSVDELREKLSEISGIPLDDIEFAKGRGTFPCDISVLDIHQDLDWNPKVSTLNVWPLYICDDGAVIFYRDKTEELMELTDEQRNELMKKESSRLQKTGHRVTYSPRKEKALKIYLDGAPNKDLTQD
Summary of the method: as §1

[4] = target: T3, USP48 (UniProt Q86UV5)
T3 sequence (whole entry): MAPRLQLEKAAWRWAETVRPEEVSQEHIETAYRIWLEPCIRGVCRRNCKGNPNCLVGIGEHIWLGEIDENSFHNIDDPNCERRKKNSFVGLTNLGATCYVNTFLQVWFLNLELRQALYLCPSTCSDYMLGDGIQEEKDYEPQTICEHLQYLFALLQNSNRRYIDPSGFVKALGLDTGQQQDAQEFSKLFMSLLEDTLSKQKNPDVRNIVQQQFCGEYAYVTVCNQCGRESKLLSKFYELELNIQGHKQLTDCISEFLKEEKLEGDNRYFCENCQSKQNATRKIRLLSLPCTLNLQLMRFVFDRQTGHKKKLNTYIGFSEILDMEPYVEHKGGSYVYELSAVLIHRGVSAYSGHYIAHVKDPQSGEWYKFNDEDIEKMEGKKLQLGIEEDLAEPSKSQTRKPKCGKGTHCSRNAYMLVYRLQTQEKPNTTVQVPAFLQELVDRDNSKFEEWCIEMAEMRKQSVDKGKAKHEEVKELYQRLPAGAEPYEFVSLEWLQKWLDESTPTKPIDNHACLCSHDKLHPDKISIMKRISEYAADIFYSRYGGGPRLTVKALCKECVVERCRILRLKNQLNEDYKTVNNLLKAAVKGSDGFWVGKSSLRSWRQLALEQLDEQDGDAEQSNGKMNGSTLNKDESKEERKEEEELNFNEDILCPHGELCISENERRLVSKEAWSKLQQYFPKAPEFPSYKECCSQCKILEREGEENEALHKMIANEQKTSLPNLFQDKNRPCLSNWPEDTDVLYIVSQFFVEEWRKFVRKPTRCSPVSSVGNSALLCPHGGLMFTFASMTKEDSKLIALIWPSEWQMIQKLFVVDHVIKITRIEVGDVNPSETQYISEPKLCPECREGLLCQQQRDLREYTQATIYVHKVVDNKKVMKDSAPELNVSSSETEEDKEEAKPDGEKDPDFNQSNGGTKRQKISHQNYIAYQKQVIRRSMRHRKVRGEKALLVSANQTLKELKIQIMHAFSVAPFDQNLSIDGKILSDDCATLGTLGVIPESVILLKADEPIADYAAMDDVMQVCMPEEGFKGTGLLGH
Summary of the method: as §1

[5] = target: T4, USP5 (UniProt P45974)
T4 sequence (whole entry): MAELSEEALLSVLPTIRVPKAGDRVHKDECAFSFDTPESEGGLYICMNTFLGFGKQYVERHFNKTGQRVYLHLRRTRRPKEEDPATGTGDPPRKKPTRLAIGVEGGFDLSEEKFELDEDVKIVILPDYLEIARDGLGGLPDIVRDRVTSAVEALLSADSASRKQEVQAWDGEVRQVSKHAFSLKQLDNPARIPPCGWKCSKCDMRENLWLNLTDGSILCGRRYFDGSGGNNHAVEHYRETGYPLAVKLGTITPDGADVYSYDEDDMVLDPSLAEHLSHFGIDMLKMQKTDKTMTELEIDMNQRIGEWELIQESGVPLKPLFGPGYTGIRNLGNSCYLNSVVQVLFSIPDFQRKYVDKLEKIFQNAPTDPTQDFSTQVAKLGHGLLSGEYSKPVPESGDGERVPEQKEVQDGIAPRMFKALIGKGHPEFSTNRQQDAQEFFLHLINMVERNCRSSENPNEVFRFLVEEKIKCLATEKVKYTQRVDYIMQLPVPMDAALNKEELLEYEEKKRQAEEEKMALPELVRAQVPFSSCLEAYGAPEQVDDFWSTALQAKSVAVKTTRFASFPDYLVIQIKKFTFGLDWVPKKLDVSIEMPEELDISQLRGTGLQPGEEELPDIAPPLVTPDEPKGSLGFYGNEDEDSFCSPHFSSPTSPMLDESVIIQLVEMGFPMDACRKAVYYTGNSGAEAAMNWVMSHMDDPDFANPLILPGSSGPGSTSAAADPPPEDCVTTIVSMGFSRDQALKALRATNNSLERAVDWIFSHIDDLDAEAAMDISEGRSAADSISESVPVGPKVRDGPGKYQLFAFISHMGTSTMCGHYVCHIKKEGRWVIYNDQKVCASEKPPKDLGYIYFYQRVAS
Summary of the method: as §1

[6] = target: USP54 (UniProt Q70EL1)
Summary of the method: as §1

[7] = target: USP7 (UniProt Q93009)
Summary of the method: as §1

[8] = target: T5, USP8 (UniProt P40818)
T5 sequence (whole entry): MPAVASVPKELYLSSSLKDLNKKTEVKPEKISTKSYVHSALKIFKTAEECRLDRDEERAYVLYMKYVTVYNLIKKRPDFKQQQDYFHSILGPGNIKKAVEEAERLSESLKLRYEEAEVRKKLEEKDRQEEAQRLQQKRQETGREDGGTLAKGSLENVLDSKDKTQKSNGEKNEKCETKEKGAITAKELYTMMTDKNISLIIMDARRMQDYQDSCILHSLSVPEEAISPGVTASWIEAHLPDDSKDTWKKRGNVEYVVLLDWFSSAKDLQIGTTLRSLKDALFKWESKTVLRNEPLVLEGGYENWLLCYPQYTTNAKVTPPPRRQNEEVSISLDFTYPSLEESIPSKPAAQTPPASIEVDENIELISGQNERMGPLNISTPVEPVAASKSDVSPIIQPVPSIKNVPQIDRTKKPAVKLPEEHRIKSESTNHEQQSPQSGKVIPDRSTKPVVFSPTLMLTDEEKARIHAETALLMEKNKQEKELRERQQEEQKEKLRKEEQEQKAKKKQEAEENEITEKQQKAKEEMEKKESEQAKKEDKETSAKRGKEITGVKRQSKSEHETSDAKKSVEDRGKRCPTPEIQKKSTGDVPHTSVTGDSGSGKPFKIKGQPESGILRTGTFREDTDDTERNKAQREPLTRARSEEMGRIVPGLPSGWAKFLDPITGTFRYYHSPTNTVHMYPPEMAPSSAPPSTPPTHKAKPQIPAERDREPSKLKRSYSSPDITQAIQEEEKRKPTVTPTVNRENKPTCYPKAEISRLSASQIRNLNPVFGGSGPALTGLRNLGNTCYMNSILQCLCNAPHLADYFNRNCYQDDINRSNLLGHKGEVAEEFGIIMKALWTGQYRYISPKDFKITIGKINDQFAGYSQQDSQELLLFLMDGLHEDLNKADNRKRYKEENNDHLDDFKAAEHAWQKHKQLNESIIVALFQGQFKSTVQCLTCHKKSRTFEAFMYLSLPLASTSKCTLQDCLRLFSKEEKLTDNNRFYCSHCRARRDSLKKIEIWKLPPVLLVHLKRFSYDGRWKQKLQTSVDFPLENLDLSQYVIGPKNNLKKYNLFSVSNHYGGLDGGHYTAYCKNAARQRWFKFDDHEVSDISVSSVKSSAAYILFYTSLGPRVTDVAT
Summary of the method: as §1

Measured: log2 ratio of Biotin-Ahx-Ub-VS probe labelling

Chain of USP54 (Q70EL1 whole entry): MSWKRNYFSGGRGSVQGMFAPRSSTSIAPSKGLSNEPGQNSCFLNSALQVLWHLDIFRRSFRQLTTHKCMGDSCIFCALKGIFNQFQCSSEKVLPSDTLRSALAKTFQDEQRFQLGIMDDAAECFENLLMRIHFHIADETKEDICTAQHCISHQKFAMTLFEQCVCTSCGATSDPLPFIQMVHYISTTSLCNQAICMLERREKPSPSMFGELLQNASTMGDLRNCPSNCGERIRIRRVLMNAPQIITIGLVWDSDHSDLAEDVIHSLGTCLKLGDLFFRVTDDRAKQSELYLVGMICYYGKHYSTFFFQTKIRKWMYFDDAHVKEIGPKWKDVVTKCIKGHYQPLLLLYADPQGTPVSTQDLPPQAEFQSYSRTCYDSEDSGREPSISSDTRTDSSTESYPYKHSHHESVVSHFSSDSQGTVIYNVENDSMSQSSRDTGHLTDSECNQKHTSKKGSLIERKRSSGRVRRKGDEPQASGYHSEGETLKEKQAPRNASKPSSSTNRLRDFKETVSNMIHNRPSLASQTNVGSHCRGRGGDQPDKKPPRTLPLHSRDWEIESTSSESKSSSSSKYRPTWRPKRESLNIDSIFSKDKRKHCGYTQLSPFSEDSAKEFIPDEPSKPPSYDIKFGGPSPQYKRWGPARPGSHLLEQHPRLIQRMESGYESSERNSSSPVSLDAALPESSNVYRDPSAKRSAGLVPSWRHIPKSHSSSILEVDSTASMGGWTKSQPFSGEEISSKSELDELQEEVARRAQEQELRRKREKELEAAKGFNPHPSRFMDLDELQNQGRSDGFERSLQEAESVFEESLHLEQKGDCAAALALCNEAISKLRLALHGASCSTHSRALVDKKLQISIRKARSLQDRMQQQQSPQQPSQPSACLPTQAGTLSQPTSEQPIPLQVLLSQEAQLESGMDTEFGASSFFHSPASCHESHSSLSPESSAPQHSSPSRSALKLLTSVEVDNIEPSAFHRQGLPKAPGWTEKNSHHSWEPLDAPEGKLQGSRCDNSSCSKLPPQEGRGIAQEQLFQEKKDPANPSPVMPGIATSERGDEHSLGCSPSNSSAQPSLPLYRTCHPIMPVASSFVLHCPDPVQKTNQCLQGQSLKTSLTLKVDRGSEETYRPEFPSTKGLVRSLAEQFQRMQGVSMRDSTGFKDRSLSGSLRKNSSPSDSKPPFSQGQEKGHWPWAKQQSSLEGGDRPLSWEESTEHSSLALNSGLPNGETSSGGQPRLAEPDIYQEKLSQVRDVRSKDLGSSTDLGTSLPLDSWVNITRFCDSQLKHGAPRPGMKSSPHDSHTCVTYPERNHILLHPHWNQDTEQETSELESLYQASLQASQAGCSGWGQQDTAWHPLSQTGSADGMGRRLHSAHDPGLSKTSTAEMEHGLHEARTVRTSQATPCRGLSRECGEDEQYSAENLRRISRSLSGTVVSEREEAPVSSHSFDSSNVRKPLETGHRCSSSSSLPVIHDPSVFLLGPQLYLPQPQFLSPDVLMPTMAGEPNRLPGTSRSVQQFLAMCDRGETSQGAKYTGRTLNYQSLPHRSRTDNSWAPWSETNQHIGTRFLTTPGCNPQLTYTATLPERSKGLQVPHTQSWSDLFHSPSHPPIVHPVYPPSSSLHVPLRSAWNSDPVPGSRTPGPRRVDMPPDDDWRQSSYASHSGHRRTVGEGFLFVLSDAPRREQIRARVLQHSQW
Chain of USP46 (P62068 whole entry): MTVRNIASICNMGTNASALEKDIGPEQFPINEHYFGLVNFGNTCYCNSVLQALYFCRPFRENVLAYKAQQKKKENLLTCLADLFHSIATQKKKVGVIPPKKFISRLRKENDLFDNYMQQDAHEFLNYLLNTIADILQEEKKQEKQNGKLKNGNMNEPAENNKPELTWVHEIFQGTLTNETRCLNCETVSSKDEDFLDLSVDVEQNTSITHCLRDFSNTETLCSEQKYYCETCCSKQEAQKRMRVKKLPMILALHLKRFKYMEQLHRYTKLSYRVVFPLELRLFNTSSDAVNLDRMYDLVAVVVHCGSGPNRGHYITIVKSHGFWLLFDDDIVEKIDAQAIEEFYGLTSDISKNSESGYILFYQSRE
Chain of USP7 (Q93009 whole entry, looked up): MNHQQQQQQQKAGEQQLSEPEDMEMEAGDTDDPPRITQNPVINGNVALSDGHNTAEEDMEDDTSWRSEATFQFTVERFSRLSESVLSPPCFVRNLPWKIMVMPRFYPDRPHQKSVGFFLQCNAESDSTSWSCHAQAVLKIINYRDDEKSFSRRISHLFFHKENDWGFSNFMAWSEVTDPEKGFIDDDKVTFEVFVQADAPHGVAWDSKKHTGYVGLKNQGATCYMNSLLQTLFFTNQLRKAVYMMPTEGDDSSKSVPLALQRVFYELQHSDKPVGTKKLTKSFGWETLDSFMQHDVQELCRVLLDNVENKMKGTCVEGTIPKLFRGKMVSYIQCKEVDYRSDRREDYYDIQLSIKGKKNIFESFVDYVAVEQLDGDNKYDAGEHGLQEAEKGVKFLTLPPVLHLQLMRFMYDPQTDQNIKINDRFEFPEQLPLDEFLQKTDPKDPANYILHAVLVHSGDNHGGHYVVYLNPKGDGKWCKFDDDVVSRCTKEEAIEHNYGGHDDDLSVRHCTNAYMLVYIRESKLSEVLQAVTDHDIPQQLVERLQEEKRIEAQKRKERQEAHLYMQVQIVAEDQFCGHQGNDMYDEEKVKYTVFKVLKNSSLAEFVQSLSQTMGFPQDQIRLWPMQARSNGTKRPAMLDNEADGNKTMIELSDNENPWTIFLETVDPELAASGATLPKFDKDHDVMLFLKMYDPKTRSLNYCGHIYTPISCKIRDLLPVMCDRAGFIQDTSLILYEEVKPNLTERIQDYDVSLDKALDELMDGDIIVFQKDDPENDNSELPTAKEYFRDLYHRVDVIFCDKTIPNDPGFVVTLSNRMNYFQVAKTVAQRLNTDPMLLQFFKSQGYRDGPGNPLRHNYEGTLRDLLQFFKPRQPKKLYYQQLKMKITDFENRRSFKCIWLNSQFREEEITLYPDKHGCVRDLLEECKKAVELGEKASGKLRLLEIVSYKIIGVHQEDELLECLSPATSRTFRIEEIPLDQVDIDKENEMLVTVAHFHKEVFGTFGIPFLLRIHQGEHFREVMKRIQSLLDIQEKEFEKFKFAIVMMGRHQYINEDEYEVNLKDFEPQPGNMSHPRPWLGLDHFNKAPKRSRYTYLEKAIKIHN

COCC[C@@H](NC(=O)CCl)c1ccccc1
inactive: [1] 0.331 | [2] 0.164 | [3] -0.122 | [4] -0.261 | [5] 0.0242 | [6] 0.235 | [7] -0.0296 | [8] -0.0978
